# Source: PubChem BioAssay
# Calls of active or inactive are those of the source.
# Tests used:
# [1] = target: Albumin (Bos taurus) (UniProt P02769); experiment: bovine serum albumin binders on microarray, profiling panel, artefact control for SMM control protein annotation, biochemical, small-molecule microarray, Alexa647 label, 635/667 nm fluorescence (AID 1118); conditions: BSA-A647 binding, fluorescence 635 nm, higher = more signal;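 note: score merges 667 nm emission intensity and signal-to-noise per printed compound spot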
# Albumin (Bos taurus), sequence (P02769 whole entry, looked up): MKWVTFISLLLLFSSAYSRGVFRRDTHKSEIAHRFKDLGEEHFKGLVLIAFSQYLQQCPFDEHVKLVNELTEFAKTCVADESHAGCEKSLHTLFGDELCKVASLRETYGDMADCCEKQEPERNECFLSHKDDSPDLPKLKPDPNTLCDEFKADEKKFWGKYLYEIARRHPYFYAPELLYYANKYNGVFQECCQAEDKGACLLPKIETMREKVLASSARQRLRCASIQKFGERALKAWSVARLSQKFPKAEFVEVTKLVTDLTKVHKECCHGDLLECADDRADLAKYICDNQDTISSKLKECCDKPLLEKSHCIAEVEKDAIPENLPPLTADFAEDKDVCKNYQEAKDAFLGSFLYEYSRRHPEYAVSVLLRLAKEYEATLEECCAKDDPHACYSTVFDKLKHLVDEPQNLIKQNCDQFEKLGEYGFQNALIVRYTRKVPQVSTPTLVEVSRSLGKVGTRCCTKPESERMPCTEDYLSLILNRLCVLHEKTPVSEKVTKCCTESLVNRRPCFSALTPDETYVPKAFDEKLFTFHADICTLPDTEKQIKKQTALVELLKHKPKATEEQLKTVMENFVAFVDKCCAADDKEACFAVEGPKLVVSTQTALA
# [2] = small-molecule microarray binders of probe aXIP, primary screen, biochemical, NeuroSMM set, 635/667 nm fluorescence (AID 1119); conditions: higher = more signal, called active from +8 up or from −8 down;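 note: probe is the protein aXip251-270 applied at 1 µg/mL to compound-printed slides; binding of probe to printed compounds measured as 667 nm fluorescence plus signal to noise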
# [3] = small-molecule binders of probe aNOTCH3, primary screen, biochemical, small-molecule microarray, 635/667 nm fluorescence (AID 1120); conditions: higher = more signal;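 note: probe is a biotin-tagged antibody raised against NOTCH3 rather than NOTCH3 protein; score merges spot fluorescence near 667 nm with spot signal to noise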
# [4] = small-molecule binders of probe aNOTCH2, primary screen, biochemical, small-molecule microarray, 635/667 nm fluorescence (AID 1121); conditions: higher = more signal;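 note: score merges feature fluorescence read at 667 nm with its signal to noise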
# [5] = target: Carbonic anhydrase 2 (Homo sapiens) (UniProt P00918); experiment: CAII small-molecule binders, profiling panel, biochemical, small-molecule microarray, Alexa647-labelled CAII (AID 1122); conditions: CAII-A647 binding fluorescence, higher = more signal
# [6] = COS7 lysate on small-molecule microarray, probe aHis, 635 nm (AID 1123); conditions: COS7 cell lysate, fluorescence, higher = more signal;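 note: z-score combines 667nm fluorescence intensity with signal-to-noise per printed compound spot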
# [7] = compound binding in COS7 lysate, probe aLAP1, primary screen, cell lysate, small-molecule microarray (AID 1124); conditions: probe aLAP1, fluorescence, higher = more signal;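 note: lysate comes from COS7 cells expressing LAP1 and is applied at 0.3 µg/mL; score merges spot fluorescence near 667 nm with signal-to-noise over triplicate slides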
# [8] = test system: Sam68 (KHDRBS1); experiment: Sam68 small-molecule binders, primary screen, biochemical, small-molecule microarray, 635 nm fluorescence (AID 1125); conditions: small-molecule microarray binding, higher = more signal;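 note: score merges 667 nm channel intensity with signal to noise over triplicate slides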
# [9] = test system: Chordin-like protein 2 (CHRDL2); experiment: CHRDL2 small-molecule binders, primary screen, biochemical, small-molecule microarray, 635 nm fluorescence (AID 1126); conditions: small-molecule microarray binding, fluorescence 635 nm; higher = more signal;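 note: printed compound slides probed with Chrdl2 protein at 4 µg/mL for 1 h at 4 C; score merges 667 nm emission intensity with signal to noise over three replicate slides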
# [10] = target: Concanavalin-A (Canavalia ensiformis) (UniProt P02866); experiment: ConA small-molecule binders, primary screen, artefact control for SMM control protein annotation, biochemical, small-molecule microarray, Alexa647 label, 635 nm (AID 1127); conditions: ConA-A647 binding fluorescence, higher = more signal;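 note: z combines 667 nm emission intensity with signal-to-noise across three replicate slides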
# Concanavalin-A (Canavalia ensiformis), sequence (P02866 whole entry, looked up): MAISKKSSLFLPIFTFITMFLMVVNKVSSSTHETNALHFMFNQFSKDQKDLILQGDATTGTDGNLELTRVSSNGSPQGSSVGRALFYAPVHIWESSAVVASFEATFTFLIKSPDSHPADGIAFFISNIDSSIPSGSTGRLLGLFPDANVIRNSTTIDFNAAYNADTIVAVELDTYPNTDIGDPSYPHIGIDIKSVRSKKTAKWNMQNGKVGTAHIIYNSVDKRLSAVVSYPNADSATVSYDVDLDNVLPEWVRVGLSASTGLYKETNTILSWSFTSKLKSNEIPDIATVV
# [11] = anti-His antibody binders, primary screen, artefact control for SMM control protein annotation, biochemical, small-molecule microarray, 635 nm fluorescence (AID 1128); conditions: anti-His Alexa647 antibody binding, higher = more signal;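 note: score merges feature fluorescence with signal-to-noise for each printed compound spot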
# [12] = test system: Human papillomavirus type 1a E7 protein (residues 1-88); experiment: HPV1a E7 small-molecule binders, primary screen, biochemical, small-molecule microarray, residues 1-88, 635 nm (AID 1129); conditions: small-molecule microarray binding, fluorescence 635 nm; higher = more signal
# [13] = target: Focal adhesion kinase 1 (Homo sapiens) (UniProt Q05397); experiment: small-molecule microarray binders of FAK, primary screen, biochemical, 635/667 nm fluorescence, BSA, DTT (AID 1130); conditions: PTK2 binding, 635 nm fluorescence, higher = more signal;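 note: composite of spot emission at 667 nm and signal to noise over triplicate slides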
# Focal adhesion kinase 1 (Homo sapiens), sequence (Q05397 whole entry, looked up): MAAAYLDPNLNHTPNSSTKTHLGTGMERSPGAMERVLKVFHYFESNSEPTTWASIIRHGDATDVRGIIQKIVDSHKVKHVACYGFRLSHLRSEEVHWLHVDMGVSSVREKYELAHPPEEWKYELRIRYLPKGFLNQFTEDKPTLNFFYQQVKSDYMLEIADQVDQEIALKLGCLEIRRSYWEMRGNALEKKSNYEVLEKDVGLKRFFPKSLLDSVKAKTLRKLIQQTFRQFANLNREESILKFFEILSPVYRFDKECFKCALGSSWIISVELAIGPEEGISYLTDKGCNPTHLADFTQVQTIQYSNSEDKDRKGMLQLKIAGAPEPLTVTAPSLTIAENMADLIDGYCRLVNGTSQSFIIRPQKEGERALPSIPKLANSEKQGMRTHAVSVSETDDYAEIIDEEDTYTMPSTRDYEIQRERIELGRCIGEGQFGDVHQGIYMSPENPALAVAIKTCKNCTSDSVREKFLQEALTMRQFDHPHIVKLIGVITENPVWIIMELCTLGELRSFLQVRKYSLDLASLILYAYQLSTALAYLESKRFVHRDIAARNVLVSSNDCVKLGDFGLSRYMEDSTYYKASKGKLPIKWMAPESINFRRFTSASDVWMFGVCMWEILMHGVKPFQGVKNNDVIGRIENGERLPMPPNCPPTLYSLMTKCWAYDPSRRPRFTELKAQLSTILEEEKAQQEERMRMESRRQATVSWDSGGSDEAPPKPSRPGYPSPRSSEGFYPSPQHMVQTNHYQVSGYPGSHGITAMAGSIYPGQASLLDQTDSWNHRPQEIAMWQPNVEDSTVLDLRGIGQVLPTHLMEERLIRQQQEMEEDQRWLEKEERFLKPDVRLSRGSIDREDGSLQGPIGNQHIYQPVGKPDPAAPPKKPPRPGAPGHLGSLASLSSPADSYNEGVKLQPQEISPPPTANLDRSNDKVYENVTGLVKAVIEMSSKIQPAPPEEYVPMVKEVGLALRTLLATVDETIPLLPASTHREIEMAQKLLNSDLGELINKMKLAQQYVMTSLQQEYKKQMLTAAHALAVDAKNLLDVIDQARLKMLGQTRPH
# [14] = test system: Fibrinogen (Alexa647-labelled); experiment: fibrinogen binders on compound microarrays, profiling panel, artefact control for SMM control-protein annotation, biochemical, small-molecule microarray, 635/667 nm fluorescence (AID 1131); conditions: fibrinogen-A647 binding fluorescence, higher = more signal;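 note: z-score merges 667 nm fluorescence with per-spot signal-to-noise over triplicate slides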
# [15] = target: Follistatin (Homo sapiens) (UniProt P19883); experiment: follistatin binders on small-molecule microarrays, primary screen, biochemical, small-molecule microarray, 635/667 nm fluorescence (AID 1132); conditions: FST binding, 635 nm fluorescence, higher = more signal
# Follistatin (Homo sapiens), sequence (P19883 whole entry, looked up): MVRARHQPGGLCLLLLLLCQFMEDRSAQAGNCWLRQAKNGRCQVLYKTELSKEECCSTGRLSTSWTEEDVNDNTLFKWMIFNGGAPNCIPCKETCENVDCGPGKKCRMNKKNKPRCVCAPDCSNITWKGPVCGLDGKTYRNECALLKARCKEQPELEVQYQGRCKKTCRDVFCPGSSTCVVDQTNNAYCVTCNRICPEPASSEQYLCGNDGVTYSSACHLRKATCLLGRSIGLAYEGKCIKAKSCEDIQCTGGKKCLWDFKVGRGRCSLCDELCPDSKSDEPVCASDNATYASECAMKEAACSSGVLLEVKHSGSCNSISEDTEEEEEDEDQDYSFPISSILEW
# [16] = target: Fibroblast growth factor 2 (Homo sapiens) (UniProt P09038); experiment: FGF2 binders on small-molecule microarrays, primary screen, biochemical, small-molecule microarray, 635/667 nm fluorescence (AID 1133); conditions: small-molecule microarray binding, FGF2, fluorescence 635/667; higher = more signal
# Fibroblast growth factor 2 (Homo sapiens), sequence (P09038 whole entry, looked up): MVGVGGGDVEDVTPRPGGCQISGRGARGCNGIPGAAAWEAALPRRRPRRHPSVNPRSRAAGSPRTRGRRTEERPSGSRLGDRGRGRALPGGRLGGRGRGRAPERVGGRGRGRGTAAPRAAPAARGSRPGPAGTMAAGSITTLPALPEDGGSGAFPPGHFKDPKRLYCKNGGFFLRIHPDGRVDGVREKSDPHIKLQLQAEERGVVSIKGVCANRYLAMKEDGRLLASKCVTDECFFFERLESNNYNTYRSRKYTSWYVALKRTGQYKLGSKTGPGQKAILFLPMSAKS
# [17] = mitochondrial membrane potential change in A549 cells, profiling panel, cell-based, JC-1 fluorescence, basal, 24 h, 100 nL (AID 1138); conditions: higher = more signal;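 note: A549 lung adenocarcinoma cells under basal conditions with no added stimulus; test concentration not given here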
# [18] = test system: Lefty1; experiment: Lefty1 binders on small-molecule microarrays, primary screen, biochemical, small-molecule microarray, 635/667 nm fluorescence (AID 1139); conditions: small-molecule microarray binding, fluorescence 635/667; higher = more signal
# [19] = test system: wheat germ agglutinin (Triticum aestivum), Alexa647-labelled; experiment: wheat germ agglutinin binders on compound microarrays, profiling panel, artefact control for SMM control-protein annotation, biochemical, small-molecule microarray, 635/667 nm fluorescence (AID 1140); conditions: WGA-A647 binding, 635 nm fluorescence, higher = more signal;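 note: score merges 667 nm feature emission with signal to noise over triplicate slides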
# [20] = target: Luciferin 4-monooxygenase (Photinus pyralis) (UniProt P08659); experiment: firefly luciferase enzyme inhibitors, primary screen, biochemical, luminescence, purified enzyme, 2006 set (AID 1141); conditions: SteadyGlo luminescence, 30 min, higher = more signal, called active from +8 up or from −8 down;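 note: cell-free assay with purified firefly luciferase at 100 ng per well in PBS; test concentration not given here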
# Luciferin 4-monooxygenase (Photinus pyralis), sequence (P08659 whole entry, looked up): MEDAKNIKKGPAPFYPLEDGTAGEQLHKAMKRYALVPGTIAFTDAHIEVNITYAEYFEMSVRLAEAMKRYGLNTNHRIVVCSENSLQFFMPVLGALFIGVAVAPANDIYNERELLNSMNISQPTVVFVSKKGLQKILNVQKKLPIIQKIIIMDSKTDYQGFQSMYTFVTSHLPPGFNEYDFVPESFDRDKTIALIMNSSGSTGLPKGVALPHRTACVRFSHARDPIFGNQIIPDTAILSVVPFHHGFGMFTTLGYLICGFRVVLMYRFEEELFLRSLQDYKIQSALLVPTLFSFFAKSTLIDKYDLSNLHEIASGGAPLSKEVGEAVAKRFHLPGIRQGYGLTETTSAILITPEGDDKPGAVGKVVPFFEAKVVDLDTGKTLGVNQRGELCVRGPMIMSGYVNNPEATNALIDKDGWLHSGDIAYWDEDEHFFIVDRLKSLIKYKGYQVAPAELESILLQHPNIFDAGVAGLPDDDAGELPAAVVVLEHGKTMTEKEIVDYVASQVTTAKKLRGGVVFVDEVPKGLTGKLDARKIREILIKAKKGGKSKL
SMILES,composite z-score [1],composite Z-score [2],composite z-score [3],composite z-score [4],composite z-score [5],composite z-score [6],composite z-score [7],composite z-score [8],composite z-score [9],composite z-score [10],composite z-score [11],composite z-score [12],composite z-score [13],composite z-score [14],composite z-score [15],composite z-score [16],z-score [17],composite z-score [18],composite z-score [19],z-score [20]
C[C@@]1([C@@H](NS(=O)(=O)c2cccc3cccnc23)c2ccc(-c3ccccc3)cc2)C[C@H]1C1CCCCC1,0.533,-0.343 (inactive),0.314,0.131,0.549,2.06,0.165,0.292,-0.214,0.391,0.431,1.18,1.14,-0.744,0.247,-0.506,0.00915,-0.959,0.655,1.29 (inactive)
C=C(COC)/C(=C/C[C@@H](OC(C)=O)c1cccc(OCCO)c1)c1cnc2ccccc2c1,0.238,-0.365 (inactive),0.0916,-0.084,0.98,1.12,0.0842,0.965,1.42,0.877,0.309,0.75,-0.012,-0.657,1.42,1.2,0.031,1.24,1.04,-1.11 (inactive)
C=C[C@H](C)[C@@H](OC(=O)Nc1ccc(SC)cc1)c1ccc(OCCO)cc1,0.312,0.794 (inactive),0.137,-0.0008,0.397,1.59,0.471,0.157,0.28,0.272,2.21,1.14,0.461,-1.15,0.629,0.2,-1.8,0.265,0.827,-7.41 (inactive)
COC(=O)[C@@]1(Cc2ccc(F)cc2)[C@H]2c3cc(C(=O)N(C)C)n(Cc4ccc(C(F)(F)F)nc4)c3C[C@H]2CN1C(=O)c1ccccc1,0.98,-0.387 (inactive),0.894,-0.0531,0.726,3.26,0.311,1.33,0.214,1.1,1.33,1.27,1.61,1.02,1.05,-0.234,0.453,0.853,0.895,1.57 (inactive)
Cc1ccc(S[C@]2(C(=O)NCc3ccccc3)CC(=O)N(Cc3ccccc3C(F)(F)F)[C@@H]2c2ccc(CO)cc2I)cc1,0.269,-0.915 (inactive),-0.242,-0.0417,0.815,1.2,1.04,-0.0245,-0.175,-0.546,1.53,-0.645,0.258,-0.201,0.0443,-0.402,1.28,-1.25,0.0776,-0.913 (inactive)
